Test results published in PubChem BioAssay AID624126 (The Scripps Research Institute Molecular Screening Center, 2012).
Where “and” joins values, the source holds several entries; their conditions need not be identical. Equal entries are not always repeated. In all, about 360,000 compounds went through this assay and about 1,400 (0.39%) were called active. Shown is part of a subset that was picked to be rich in actives. Values without a mark were called inactive.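 Rule for the calls: active = activation above its plate's cutoff, the mean activation of sample wells plus 3 SD; inactive = the rest.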

target: Muscarinic acetylcholine receptor M4 (Homo sapiens) (UniProt P08173); assay: CHRM4 PAMs potentiating acetylcholine calcium signal – CHO-K1 cells, Fluo-8 calcium fluorescence, primary screen (AID 624126); settings: CHO-K1 hM4/Gqi5, Fluo-8 calcium fluorescence, ACh EC20; at 3 µM; hits give high values; 0% = ACh EC20, 100% = maximal ACh
Sequence (P08173 whole entry, looked up): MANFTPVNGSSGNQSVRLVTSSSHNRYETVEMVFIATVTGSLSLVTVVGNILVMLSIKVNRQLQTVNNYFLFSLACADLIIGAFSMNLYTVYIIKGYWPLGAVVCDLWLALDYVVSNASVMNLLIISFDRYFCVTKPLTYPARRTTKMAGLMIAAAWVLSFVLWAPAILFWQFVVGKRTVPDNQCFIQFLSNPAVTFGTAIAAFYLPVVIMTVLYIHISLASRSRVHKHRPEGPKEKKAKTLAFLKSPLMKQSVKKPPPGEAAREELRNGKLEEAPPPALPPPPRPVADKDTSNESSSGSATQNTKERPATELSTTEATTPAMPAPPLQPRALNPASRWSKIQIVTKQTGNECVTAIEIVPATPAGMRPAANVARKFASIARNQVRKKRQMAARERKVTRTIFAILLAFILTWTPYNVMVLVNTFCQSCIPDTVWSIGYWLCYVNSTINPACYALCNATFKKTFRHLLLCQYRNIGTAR

| Structure (SMILES) | activation |
| --- | --- |
| Cc1ccccc1OCC(=O)N(Cc1cccc(F)c1)C1CCS(=O)(=O)C1 (stereo not drawn) | 0.66% |
| CCc1ccc(NC(=O)C(C)OC(=O)/C=C/c2cccc([N+](=O)[O-])c2)cc1 (stereo not drawn) | 30.3% (active) |
| O=C(CCN1C(=O)c2ccccc2C1=O)NCCCn1ccnc1 | 8.67% |
| C[n+]1cccc(C(=O)O)c1 | -3.7% |
| c1ccc2c(c1)OCC(c1nn3cnnc3s1)O2 (stereo not drawn) | 13.1% |
| Cc1ccc(S(=O)(=O)N(C)C)cc1NC(=O)C(C)OC(=O)c1ccc2ccccc2n1 (stereo not drawn) | 21.1% |
| CCc1ccccc1OCC(=O)Nc1ccc2c(c1)OCCO2 | -2.66% |
| CCCc1cc(=O)[nH]c(SCC(=O)N2CCN(S(=O)(=O)c3ccc(C)cc3C)CC2)n1 | -1.77% |
| O=C(NCCCn1ccnc1)/C(=C\c1ccccc1F)NC(=O)c1ccccc1 | -3.09% |
| COc1cc(CC(=O)N2CCC(n3nccc3NC(=O)C3CC3)CC2)cc(OC)c1OC | 0.58% |
| CCOC(=O)c1sc(NC(=O)C2CSC3(C)CCC(=O)N23)nc1C (stereo not drawn) | 2.06% |
| COC(=O)CSc1nnc(NC(=O)CCc2ccccc2)s1 | 19.8% (active) |
| Cc1c(Cl)cccc1NC(=O)CCC(=O)N/N=C/c1ccco1 | 4.77% |
| O=C(CCS(=O)(=O)c1ccccc1)NC1CCCC1 | 2.49% |
| O=C(CN1C(=O)S/C(=C\c2ccccc2F)C1=O)NCCCn1ccnc1 | 17.2% (active) |
| COc1ccc(NC(=O)CCCC2CCCCC2)c(OC)c1 | 21.1% (active) |
| Cc1ccc(C2=CSC3=NS(=O)(=O)CCN23)cc1C | 5.85% |
| Cc1ccc(NC(=O)C2CC2)cc1S(=O)(=O)N1CCOCC1 | 0.09% |
| Cn1cnc2c1c(=O)n(Cc1ccccc1C#N)c(=O)n2C | 1.16% |
| O=C(CCNC(=O)c1ccccc1Cl)NN=Cc1ccco1 | 3.05% |
| O=C(NCCOc1ccccc1)N1[C@H]2CC[C@@H]1C=C(c1ccc(F)cc1OCc1ccccc1)C2 | -2.49% |
| NCC(=O)c1cccc2ccc[n+]([O-])c12 | 17.3% (active) |
| CC(C)Cn1c(N)c(C(=O)COC(=O)CN2C(=O)C3CC=CCC3C2=O)c(=O)n(C)c1=O (stereo not drawn) | -2.93% |
| Cc1cccc(-c2c(NC(=O)c3ccco3)oc3ccc(Cl)cc3c2=O)c1 | 7.81% |

| Structure (SMILES) | activation |
| --- | --- |
| CC(=O)n1cc([C@@H]2C=C(C(=O)N3CCN(Cc4ccc5c(c4)OCO5)CC3)O[C@H](OCc3ccc(CO)cc3)C2)c2ccccc21 | -4.81% |
| N#CCSc1ccccc1NC(=O)CN1C(=O)NC(CCc2ccccc2)C1=O (stereo not drawn) | 1.07% |
| CCN(CC(=O)NCc1cccs1)C(=O)/C=C/c1ccc(C)cc1 | 23.5% (active) |
| C/C(CC(=O)Nc1ccc(C)cc1C)=N\NC(=O)C(C)C | 2.54% |
| O=C(CCC(=O)OCC(F)(F)C(F)F)NCc1ccccc1 | -1.61% |
| CC(NS(=O)(=O)c1ccc(OCC(=O)N2CCCC2)cc1)c1ccccc1 (stereo not drawn) | 1.05% |
| O=C(NC1CCCCC1)C1CCCN(S(=O)(=O)c2ccc(Br)s2)C1 (stereo not drawn) | -0.65% |
| Cc1nc2sc(C(=O)c3ccccc3)c(N)c2c2c1CCCC2 | 63% (active) |
| COCCNc1ncnc2c1ncn2[C@H]1CN(Cc2ccc(OC)cc2)C[C@@H](CO)O1 | 16.3% (active) |
| O=C(CSc1nnnn1-c1ccccc1)NCc1ccco1 | -4.53% |
| O=C(NCc1ccccc1Cl)C(=O)NCC1CCCN1S(=O)(=O)c1cccs1 (stereo not drawn) | -2.08% |
| Cc1nc(N)sc1N=Nc1c(C)n(C)n(-c2ccccc2)c1=O | 3.22% |
| COC(=O)CSc1ncnc2c1cnn2-c1ccc(C)cc1C | 1.46% |
| Cc1c(C=O)c2ccccc2n1CC(=O)O | 4.05% |
| CC(C)Oc1ccccc1C(=O)NC(CO)C(=O)O (stereo not drawn) | 7.23% |
| Cc1cccc(C)c1-n1nnnc1C1(C)CCC(=O)N1CCOc1ccccc1 (stereo not drawn) | 6% |
| CCOc1ccc(NC(=O)[C@H](C)NC(=O)C2CC(=O)N(c3ccc(OC)cc3)C2)cc1 (stereo partly drawn) | 17.5% (active) |
| O=C(O)C1CCCN1S(=O)(=O)c1ccc2c(c1)CCC2 (stereo not drawn) | -5.21% |
| Cc1ccc(S(=O)(=O)CCC(=O)OCc2ccccc2)cc1 | 1.2% |
| O=C(Nc1cc(F)ccc1F)c1ccc2c(=O)n3c(nc2c1)CCC3 | 3.59% |
| COc1ccc(CCNC(=O)COC(=O)c2cc(=O)c3ccccc3o2)cc1 | 26.3% (active) |
| CC(=O)c1sc(N)nc1C | 3.44% and -1.75% |
| CC1CCN(C(=O)c2ccc3c(=O)n4c(nc3c2)CCCCC4)CC1 | 14.7% (active) |
| NS(=O)(=O)c1cccnc1Nc1cccc(Cl)c1 | 24.9% (active) |

| Structure (SMILES) | activation |
| --- | --- |
| Cn1c(-c2ccc(C(=O)c3ccccc3)s2)nc2ccccc21 | 0.98% |
| CCOC(=O)c1c(CN(C)C)n(-c2ccccc2)c2cc(Br)c(O)cc12 | 1.89% |
| COc1ccc2nc(C)cc(Nc3cccc(C(=O)O)c3)c2c1 | -1.48% |
| O=C1NC[C@@H](c2ccccc2)OC(=O)[C@H](Cc2ccc(F)cc2)CC/C=C/C[C@H]1CC(=O)N(CCO)Cc1ccccc1 | -11.5% |
| CC1CN(CCOc2ccccc2[N+](=O)[O-])CC(C)O1 (stereo not drawn) | 1.64% |
| Cn1c(SCC(=O)c2ccc(F)cc2)nnc1-c1ccccn1 | -3.85% |
| Cc1noc(C)c1NC(=O)N(C)C[C@@H]1Oc2cc(Br)ccc2S(=O)(=O)N([C@@H](C)CO)C[C@H]1C | 3.07% |
| COc1cccc(NC(=O)Cn2c3ccccc3c3nc4n(c(=O)c32)CCS4)c1 | 7.32% |
| CC(C)n1ncc2c(C(=O)N3CCN(Cc4cccs4)CC3)cc(C3CC3)nc21 | 3.71% |
| Cc1ccc(C(c2sc3nc(C)nn3c2O)N2CCN(c3ccccc3)CC2)cc1 (stereo not drawn) | 4.41% |
| Cc1ccccc1CCNC(=O)C1CCC(=O)N(Cc2ccc(Cl)cc2)C1 (stereo not drawn) | -4.94% |
| CSc1nc(C)cc(SC(C(C)=O)C(=O)Nc2ccccc2)n1 (stereo not drawn) | 22.6% (active) |
| CC(C)(C)C(=O)Nc1ccc(-c2cn3cccnc3n2)cc1 | 1.07% |
| O=C1c2ccccc2NC(c2ccccn2)N1NS(=O)(=O)c1ccccc1 (stereo not drawn) | 16.5% |
| CCN1CCN(CC(=O)Nc2sc3c(c2C#N)CCC3)CC1 | 17.1% (active) |
| Cc1cccc(OCCC(=O)Nc2ccccc2C(N)=O)c1 | 0.92% |
| O=C(O)CCS(=O)(=O)c1ccc(-c2ccccc2)cc1 | 20.7% (active) |
| O=C(Nc1ccc(C2CC2(Cl)Cl)cc1)c1cccc([N+](=O)[O-])c1 (stereo not drawn) | -15.5% |
| Cc1ccc(SCC2=NNC(=O)C2)cc1 | -0.52% |
| CCN(C(=O)COC(=O)c1ccc(COc2ccc3c(C)cc(=O)oc3c2)cc1)C1CCS(=O)(=O)C1 (stereo not drawn) | -5.76% |
| CCOC(=O)c1c(NC(=O)C2CC=CCC2C(=O)O)sc(C)c1CC (stereo not drawn) | 0.65% |
| CCOC(=O)[C@]12CCCC=C1N(Cc1ccc3c(c1)OCO3)C(=O)[C@H](CC(=O)N1CCN(C(=O)c3ccco3)CC1)C2 | 13.2% |
| Cc1sc2ncnc(N3CCC(C(=O)Nc4ccc(F)cc4Cl)CC3)c2c1C | 45% (active) |
| CCS(=O)(=O)Nc1cccc(-c2cc(-c3ccccc3)c3cc(C)ccc3n2)c1 | -23% |

| Structure (SMILES) | activation |
| --- | --- |
| CC(=O)NC(NC(=S)Nc1c(C)n(C)n(-c2ccccc2)c1=O)C(Cl)(Cl)Cl (stereo not drawn) | -1.16% |
| CC(C)CCN1C(=O)c2ccc(C(=O)Nc3cccc(S(N)(=O)=O)c3)cc2C1=O | 23.1% (active) |
| Cc1ccc2cccc(O)c2[n+]1[O-] | 16.2% |
| CCOc1ccc(NC(=O)CSc2nc3ccccc3c(=O)n2Cc2cccs2)cc1 | -2.3% |
| Cn1cc(CN2CCCCC2c2ccccn2)c(-c2ccc3c(c2)OCCO3)n1 (stereo not drawn) | 5.23% |
| CCOC(=O)c1cnc2ccc(F)cc2c1Nc1ccc2c(c1)OCCO2 | 27.1% (active) |
| Cc1ccc(S(=O)(=O)N2CCCCC2)cc1C(=O)N1CCN(CCO)CC1 | 7.4% |
| COC(=O)c1ccc(CNC(=O)C2CCC(=O)N(Cc3cccc(F)c3)C2)cc1 (stereo not drawn) | 2.75% |
| Cc1cc(Br)cn2c(Cc3ccsc3)c(-c3ccc(C#N)cc3)nc12 | -5.22% |
| Cc1ccc(C(=O)CN2C(=O)NC3(CCc4ccccc43)C2=O)c(C)c1 (stereo not drawn) | -0.51% |
| COC(=O)c1ccc(COC(=O)c2cnc(Cl)c(Cl)c2)cc1 | 1.26% |
| Cc1nc(N)sc1-c1ccccc1 | 16.2% (active) |
| Cc1ccccc1NC(=O)CCOc1ccccc1 | 15.2% (active) |
| CN1CCN(C(=O)N2c3ccccc3CCc3ccccc32)CC1 | -20.3% |
| COCCCNC(=O)Cn1cc(/C=C(\C#N)C(=O)N2CCN(c3ccccc3)CC2)c2ccccc21 | 6.26% |
| Cc1nc2sc(C(c3ccco3)N3CCOCC3)c(O)n2n1 (stereo not drawn) | 31.4% (active) |
| Cc1[nH]c2c(C(=O)N3CCCC(CCC(=O)NCc4ccccc4F)C3)cccc2c1C (stereo not drawn) | -3.21% |
| O=C(Nc1ccc(N2C(=O)c3cccc4cccc(c34)C2=O)cc1)c1ccc(N2CCCCC2)c([N+](=O)[O-])c1 | 4.02% |
| CC(Nc1nc(C(F)(F)F)nc2ccccc12)c1cccs1 (stereo not drawn) | -11.8% |
| Nc1nnc(C2CCCC2)s1 | -4.96% |
| O=C(c1[nH]ncc1-c1ccc(Cl)cc1)C1CO1 (stereo not drawn) | -6.34% |
